One test has as its system PPARg:RXRa (NR concentration 180 nM, RXRa partner concentration 90 nM). Put plainly: PBM binding z-score (relative to random genomic background probes); higher = stronger binding; sequences stand for … in GC…GCGATTGACAGCGTAGAATGAAGG
In a few lines: (§1)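 On custom Agilent 4×180K arrays, double-stranded probes with 34-nt variable regions carried direct-repeat seeds, single-nucleotide variants, half-site ablations or random human genomic background. Ligand-free nuclear receptor dimers were applied for 1 h, and binding was read with antibodies against each partner (one per run). Binding z-scores come from regression-normalized fluorescence, with the random background probes as reference.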
The sequence ACAGACAGGTGATGAAGGTAACTCCGGCTATCAT displayed a PBM binding z-score of 0.658.

GCGACTGGGGCAAAGCAGGTGACCATAAGGTTGG came in with a PBM binding z-score of 0.993.

Turning to GCTATTAGTTGAAAGGGCAAACGAATGATTCTCG, the PBM binding z-score turned out to be 2.92.

In turn, AGAATGAGGTTATTAAGATCAGGCAATTGCGGTC came in with a PBM binding z-score of 1.42.

Consider ATCTCTAGGTAAAAGTTCCGTGAATCCCGAGGAT, for which the PBM binding z-score stood at 2.36.

Sequence GCTTGCAGATCAAGGTTAAGAAAGACTAAGCTAA had a PBM binding z-score of 0.0724.

ACTAGCAGGCCAAGGGTCACTCCAGATTAGTCCG registered a PBM binding z-score of 7.89.

On to ATCGGAAGGTCGAAGGTGAGTATACCCACCCGAA, for which the PBM binding z-score was determined as 3.05.

With CCGACTGGGGCAAAGGTTACCATCCTCAGTACGA, the PBM binding z-score was 10.9.

In the case of CCTACTGGGCAAAGGTCATTGATCAGTCAAAGCA, the PBM binding z-score turned out to be 8.03.

As for ATCTCTAGGTAAAGATAGTACAGTGAATGCAAAT, the PBM binding z-score was 1.13.

The sequence CATACAGGGTCAGCTAGGCCAGAGCAGGGACGGC yielded a PBM binding z-score of 3.33.

In the case of ATCTATAGGTAAAAGTTCAGTGAATCCCGAGGAT, the PBM binding z-score turned out to be 6.8.

Sequence ATCGAAAGGTCGAGGTGAGTCTAGAGAAAGGGAA displayed a PBM binding z-score of 3.46.

With TCTCGTAGATCAATAGAGGTTAAGAAAGTGCGCT, the PBM binding z-score is -0.218.

GCGACTGGGGCAAAGCAGGTTTCCATAAGGTTGG: the PBM binding z-score came out at 0.609.

With ACATGTAGGTTATCGGGTCATTCAGTTTGCGCAT, the PBM binding z-score came to 6.1.

The sequence CCGAGTAGGTTACGGGGCATTCAGGCAACGGTGA came in with a PBM binding z-score of 2.87.

Take GTGCCAAGGTGAATAGGTCGTTGATGAGTAGGCG: the PBM binding z-score is 1.15.

GATACAGGGCCAAGGCCAGAGTACGCGTATTGAT displayed a PBM binding z-score of 0.814.

For CCTACTGGGCCATCAGGGCATTGATATCAACGTT, the PBM binding z-score was 1.16.

In the case of ATCTCTAGGTAACCAAGTTAAGTGAATGCCGAAC, the PBM binding z-score was found to be 0.376.

In the case of ACTAGCAGGCCATGGGTCACTCAAGATTAGTCCG, the PBM binding z-score stood at 4.82.

As to CGTCAAAGTTCAAGGTAACGAAACAGAAAGCAGC, the PBM binding z-score was 4.6.

As to TTACCAAGGTGAAGGTTGTTGATCCCTCTGTAGA, the PBM binding z-score worked out at 1.21.

Consider TCTAGTTGGTCACGGAGGTCTCACACGACGGGTA, for which the PBM binding z-score came to 0.78.

CGTCCAAGGTCAGCAGGTCAGTGAAAGCGACGTG: the PBM binding z-score came out at 4.12.

CCTGCTATGTCAATGGTCAGCTAAAGCAGCTCGC yielded a PBM binding z-score of 0.344.

For CCGACTGGGGCAAAGGTTACCATTCTCAGTACGA, the PBM binding z-score amounted to 11.2.

In the case of CGTCCAAGGTCAGCGAGGTCAGTGAATGCCGAGT, the PBM binding z-score stood at 3.79.

Take AGTCAAAGTTCACTAGCTAACGTAAGATTCAGCT: the PBM binding z-score was determined as 5.29.

For the sequence TCAATTAGTTGAAGGGCAACCGACGAGTCCGTTT, the PBM binding z-score was 0.142.

Regarding TCTCGGAGGACACGAAAGGTTAGAGCTCGACATC, the PBM binding z-score came to 0.441.

In the case of TGAATGAGGTTATAAGATCAGGGAGCGTTGCAAA, the PBM binding z-score stood at 1.63.

Regarding TCTGCTAGGTCAACGAAGGTCAGCTAATCTGCTA, the PBM binding z-score is 3.83.

In turn, TCTTGTAGATCAACAGGAGGCTAAGAAAGATCGA displayed a PBM binding z-score of -0.179.

CTCGAAAGGTCGGGTGAGGTGAGTATACGGATAA registered a PBM binding z-score of 1.32.

TAGCATAGGTCATTCAGGGGCCAGTATAGAAAGC gave a PBM binding z-score of 3.49.

ATGCCAAGGTGATCGTGAGGTCGTTGATACTAAC had a PBM binding z-score of 0.467.

The sequence GAATATAGGTAATACAAGGTGAAAGTCCGATTGT showed a PBM binding z-score of 3.39.

The next test deals with PPARg:RXRa 270nM:90nM, anti-RXR (NR concentration 270 nM, RXRa partner concentration 90 nM). The description is as above. In a few lines:
as §1
As to ACAGACAGGTGATGAAGGTAACTCCGGCTATCAT, the PBM binding z-score is -0.261.

For the sequence GCGACTGGGGCAAAGCAGGTGACCATAAGGTTGG, the PBM binding z-score turned out to be 1.27.

In turn, GCTATTAGTTGAAAGGGCAAACGAATGATTCTCG showed a PBM binding z-score of 4.48.

Consider AGAATGAGGTTATTAAGATCAGGCAATTGCGGTC, for which the PBM binding z-score is 1.73.

Take ATCTCTAGGTAAAAGTTCCGTGAATCCCGAGGAT: the PBM binding z-score came out at 4.22.

For GCTTGCAGATCAAGGTTAAGAAAGACTAAGCTAA, the PBM binding z-score came out at 0.872.

ACTAGCAGGCCAAGGGTCACTCCAGATTAGTCCG displayed a PBM binding z-score of 7.08.

Turning to ATCGGAAGGTCGAAGGTGAGTATACCCACCCGAA, the PBM binding z-score was 3.84.

Sequence CCGACTGGGGCAAAGGTTACCATCCTCAGTACGA returned a PBM binding z-score of 9.37.

Regarding CCTACTGGGCAAAGGTCATTGATCAGTCAAAGCA, the PBM binding z-score came out at 7.54.

ATCTCTAGGTAAAGATAGTACAGTGAATGCAAAT: the PBM binding z-score turned out to be 0.762.

CATACAGGGTCAGCTAGGCCAGAGCAGGGACGGC: the PBM binding z-score turned out to be 3.05.

For ATCTATAGGTAAAAGTTCAGTGAATCCCGAGGAT, the PBM binding z-score came out at 6.94.

On to ATCGAAAGGTCGAGGTGAGTCTAGAGAAAGGGAA, for which the PBM binding z-score came to 3.62.

TCTCGTAGATCAATAGAGGTTAAGAAAGTGCGCT yielded a PBM binding z-score of 1.6.

As to GCGACTGGGGCAAAGCAGGTTTCCATAAGGTTGG, the PBM binding z-score came to 0.674.

For the sequence ACATGTAGGTTATCGGGTCATTCAGTTTGCGCAT, the PBM binding z-score amounted to 5.23.

For the sequence CCGAGTAGGTTACGGGGCATTCAGGCAACGGTGA, the PBM binding z-score came out at 3.66.

The sequence GTGCCAAGGTGAATAGGTCGTTGATGAGTAGGCG registered a PBM binding z-score of 1.53.

For GATACAGGGCCAAGGCCAGAGTACGCGTATTGAT, the PBM binding z-score came out at 0.25.

CCTACTGGGCCATCAGGGCATTGATATCAACGTT returned a PBM binding z-score of 1.68.

ATCTCTAGGTAACCAAGTTAAGTGAATGCCGAAC returned a PBM binding z-score of 0.507.

As to ACTAGCAGGCCATGGGTCACTCAAGATTAGTCCG, the PBM binding z-score turned out to be 5.14.

Consider CGTCAAAGTTCAAGGTAACGAAACAGAAAGCAGC, for which the PBM binding z-score is 5.48.

Turning to TTACCAAGGTGAAGGTTGTTGATCCCTCTGTAGA, the PBM binding z-score was 2.25.

The sequence TCTAGTTGGTCACGGAGGTCTCACACGACGGGTA registered a PBM binding z-score of 1.99.

Consider CGTCCAAGGTCAGCAGGTCAGTGAAAGCGACGTG, for which the PBM binding z-score amounted to 4.39.

CCTGCTATGTCAATGGTCAGCTAAAGCAGCTCGC: the PBM binding z-score was 1.53.

The sequence CCGACTGGGGCAAAGGTTACCATTCTCAGTACGA came in with a PBM binding z-score of 9.61.

Take CGTCCAAGGTCAGCGAGGTCAGTGAATGCCGAGT: the PBM binding z-score is 4.78.

Regarding AGTCAAAGTTCACTAGCTAACGTAAGATTCAGCT, the PBM binding z-score is 5.49.

Consider TCAATTAGTTGAAGGGCAACCGACGAGTCCGTTT, for which the PBM binding z-score came out at 2.03.

Regarding TCTCGGAGGACACGAAAGGTTAGAGCTCGACATC, the PBM binding z-score came out at 1.69.

As to TGAATGAGGTTATAAGATCAGGGAGCGTTGCAAA, the PBM binding z-score was found to be 1.91.

In turn, TCTGCTAGGTCAACGAAGGTCAGCTAATCTGCTA registered a PBM binding z-score of 4.05.

As to TCTTGTAGATCAACAGGAGGCTAAGAAAGATCGA, the PBM binding z-score stood at 1.14.

For CTCGAAAGGTCGGGTGAGGTGAGTATACGGATAA, the PBM binding z-score came to 1.78.

TAGCATAGGTCATTCAGGGGCCAGTATAGAAAGC displayed a PBM binding z-score of 4.27.

Sequence ATGCCAAGGTGATCGTGAGGTCGTTGATACTAAC came in with a PBM binding z-score of 0.399.

Sequence GAATATAGGTAATACAAGGTGAAAGTCCGATTGT displayed a PBM binding z-score of 3.

These data come from the supplement of paper PMC6555819.
